Measurements published in PubChem BioAssay (NCATS).
Results filed as inconclusive are left out. Calls of active or inactive are those of the source. Calls come from the whole dose curve; as a rule, active = well fitted curve in the direction sought with a large enough effect; inconclusive = small, poorly fitted or top-dose-only effect, or another doubt; inactive = no such curve, though single readings can be large; an effect the other way counts as inactive or inconclusive. Bridge positions count the residues as written; N and C are the ends. Square brackets hold non-standard residues; d marks the D form. Peptide text beside a SMILES is read from it. * marks the point of attachment. ξ: configuration not given here. Ileψ(thiazoline)Cys = CC[C@H](C)[C@H](N)C1=N[C@H](C(=O)*)CS1; ξDab(CH2SO3H) = NC(CCNCS(=O)(=O)O)C(=O)O; d(aIle) = CC[C@H](C)[C@@H](N)C(=O)O; Heptanoyl(6-Me) = CC(C)CCCCC(=O)*; dOrn = NCCC[C@@H](N)C(=O)O; Orn = NCCC[CH](N)C(=O)O; Dab = NCC[CH](N)C(=O)O

Key:
[1] = molecular target: Ubiquitin carboxyl-terminal hydrolase 1 (Homo sapiens) (UniProt O94782); assay: Inhibitors of USP1/UAF1: Pilot qHTS (AID 504865);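 note: rhodamine fluorescence freed from ubiquitin-rhodamine substrate followed over time; top concentration of the series differs between compounds; % is set by controls: 0 for no effect and ±100 for the full control effect; nearly all actives have a fitted effect of over 35% in size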
Summary of the method: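 Deubiquitinase activity followed as kinetic rhodamine fluorescence release from 150 nM Ub-Rho. 1 nM USP1/UAF1 with compound, after 15 min room-temperature preincubation, in HEPES pH 7.8 buffer containing TCEP, EDTA, BSA and Tween-20.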

[2] = molecular target: ATP-dependent 6-phosphofructokinase (Trypanosoma brucei brucei) (UniProt O15648); assay: qHTS Assay to Find Inhibitors of T. brucei phosphofructokinase: hit validation (AID 492961);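 note: luminescence reports ADP formed as PFK phosphorylates fructose-6-phosphate with ATP; % is set by controls: 0 for no effect and ±100 for the full control effect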
Summary of the method: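 Compounds titrated; %activity normalized to 0x and 1x enzyme controls, curve-fitted. Readout: ADP-Glo luminescence after 45 min room-temperature reaction of 1.25 nM PFK, 0.1 mM ATP, 0.5 mM F6P, pH 8.0.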

[3] = molecular target: Luciferin 4-monooxygenase (Photinus pyralis) (UniProt P08659); assay: Biochemical firefly luciferase enzyme assay for NPC (AID 624030);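 note: purified P. pyralis luciferase at 10 nM with luciferin and ATP substrate; 0% = DMSO and -100% = full luciferase inhibition by PTC124 control; nearly all actives have a fitted effect of over 70% in size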
Summary of the method: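 Purified P. pyralis luciferase at 10 nM in 50 mM Tris Acetate (final), luminescence read within 5 minutes of enzyme addition to compounds. Activity normalised to PTC124 versus DMSO; concentration-response curves classed by r2, magnitude and activity.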

[4] = qHTS profiling for inhibitors of Plasmodium falciparum proliferation (AID 504749);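 note: 0% = DMSO vehicle and full inhibition = artemisinin control; nearly all actives have a fitted effect of over 60% in size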; conditions: P. falciparum in erythrocytes, SYBR Green DNA, 72 h, at 28.7 µM (top of the series)
Summary of the method: (§1)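 P. falciparum-infected erythrocytes (0.3% parasitemia, 2.5% hematocrit) incubated with compound 72 h at 37 C, 5% CO2. Parasite DNA detected by SYBR Green after lysis, overnight at room temperature; normalised to 0.29 uM artemisinin and DMSO.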

[5] = test system: ATS189; assay: as above; conditions: P. falciparum in erythrocytes, SYBR Green DNA, 72 h; series mostly up to 28.7 µM
Summary of the method: as §1

[6] = test system: C2A; assay: as above; conditions: P. falciparum in erythrocytes, SYBR Green DNA, 72 h; series mostly up to 28.7 µM
Summary of the method: as §1

[7] = test system: CP191; assay: as above; conditions: P. falciparum in erythrocytes, SYBR Green DNA, 72 h; series mostly up to 28.7 µM
Summary of the method: as §1

[8] = test system: CP192; assay: as above; conditions: P. falciparum in erythrocytes, SYBR Green DNA, 72 h; series mostly up to 28.7 µM
Summary of the method: as §1

[9] = test system: CP201; assay: as above; conditions: P. falciparum in erythrocytes, SYBR Green DNA, 72 h; series mostly up to 28.7 µM
Summary of the method: as §1

[10] = test system: CP215; assay: as above; conditions: P. falciparum in erythrocytes, SYBR Green DNA, 72 h; series mostly up to 28.7 µM
Summary of the method: as §1

[11] = test system: CP237; assay: as above; conditions: P. falciparum in erythrocytes, SYBR Green DNA, 72 h; series mostly up to 28.7 µM
Summary of the method: as §1

[12] = test system: CP238; assay: as above; conditions: P. falciparum in erythrocytes, SYBR Green DNA, 72 h; series mostly up to 28.7 µM
Summary of the method: as §1

[13] = test system: CP268; assay: as above; conditions: P. falciparum in erythrocytes, SYBR Green DNA, 72 h; series mostly up to 28.7 µM
Summary of the method: as §1

[14] = test system: CP269; assay: as above; conditions: P. falciparum in erythrocytes, SYBR Green DNA, 72 h; series mostly up to 28.7 µM
Summary of the method: as §1

[15] = test system: CP286; assay: as above; conditions: P. falciparum in erythrocytes, SYBR Green DNA, 72 h; series mostly up to 28.7 µM
Summary of the method: as §1

[16] = test system: CP325; assay: as above; conditions: P. falciparum in erythrocytes, SYBR Green DNA, 72 h; series mostly up to 28.7 µM
Summary of the method: as §1

[17] = test system: CP329; assay: as above; conditions: P. falciparum in erythrocytes, SYBR Green DNA, 72 h; series mostly up to 28.7 µM
Summary of the method: as §1

[18] = test system: FAB9; assay: as above; conditions: P. falciparum in erythrocytes, SYBR Green DNA, 72 h; series mostly up to 28.7 µM
Summary of the method: as §1

[19] = test system: JCK; assay: as above; conditions: P. falciparum in erythrocytes, SYBR Green DNA, 72 h; series mostly up to 28.7 µM
Summary of the method: as §1

[20] = test system: PC49; assay: as above; conditions: P. falciparum in erythrocytes, SYBR Green DNA, 72 h; series mostly up to 28.7 µM
Summary of the method: as §1

Chain of ATP-dependent 6-phosphofructokinase (Trypanosoma brucei brucei) (O15648 whole entry, looked up): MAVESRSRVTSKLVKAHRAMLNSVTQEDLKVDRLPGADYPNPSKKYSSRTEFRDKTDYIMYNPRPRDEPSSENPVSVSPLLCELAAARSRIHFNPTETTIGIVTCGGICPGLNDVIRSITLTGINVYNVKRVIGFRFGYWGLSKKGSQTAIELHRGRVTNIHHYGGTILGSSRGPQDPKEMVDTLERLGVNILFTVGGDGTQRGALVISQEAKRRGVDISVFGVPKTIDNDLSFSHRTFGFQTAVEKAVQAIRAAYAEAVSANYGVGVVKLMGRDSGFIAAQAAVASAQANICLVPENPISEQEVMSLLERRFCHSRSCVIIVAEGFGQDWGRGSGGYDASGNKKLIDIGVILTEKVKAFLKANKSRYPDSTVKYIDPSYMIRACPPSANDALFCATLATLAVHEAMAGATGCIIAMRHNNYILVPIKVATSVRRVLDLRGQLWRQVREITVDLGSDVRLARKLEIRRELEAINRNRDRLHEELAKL
Chain of Luciferin 4-monooxygenase (Photinus pyralis) (P08659 whole entry, looked up): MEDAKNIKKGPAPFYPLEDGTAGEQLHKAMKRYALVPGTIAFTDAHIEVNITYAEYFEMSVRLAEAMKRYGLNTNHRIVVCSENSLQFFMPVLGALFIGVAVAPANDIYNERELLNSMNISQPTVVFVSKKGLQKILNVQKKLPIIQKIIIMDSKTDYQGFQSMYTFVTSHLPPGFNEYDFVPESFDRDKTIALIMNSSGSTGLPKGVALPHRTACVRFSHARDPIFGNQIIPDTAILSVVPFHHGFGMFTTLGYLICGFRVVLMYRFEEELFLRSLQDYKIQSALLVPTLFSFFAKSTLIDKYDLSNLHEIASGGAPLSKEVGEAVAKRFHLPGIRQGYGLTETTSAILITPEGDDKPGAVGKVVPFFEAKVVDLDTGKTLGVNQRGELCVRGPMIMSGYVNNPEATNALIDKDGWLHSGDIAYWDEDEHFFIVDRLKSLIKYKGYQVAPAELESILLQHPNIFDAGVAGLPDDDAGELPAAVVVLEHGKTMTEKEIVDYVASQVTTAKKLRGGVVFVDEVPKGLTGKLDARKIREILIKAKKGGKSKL
Chain of Ubiquitin carboxyl-terminal hydrolase 1 (Homo sapiens) (O94782 whole entry, looked up): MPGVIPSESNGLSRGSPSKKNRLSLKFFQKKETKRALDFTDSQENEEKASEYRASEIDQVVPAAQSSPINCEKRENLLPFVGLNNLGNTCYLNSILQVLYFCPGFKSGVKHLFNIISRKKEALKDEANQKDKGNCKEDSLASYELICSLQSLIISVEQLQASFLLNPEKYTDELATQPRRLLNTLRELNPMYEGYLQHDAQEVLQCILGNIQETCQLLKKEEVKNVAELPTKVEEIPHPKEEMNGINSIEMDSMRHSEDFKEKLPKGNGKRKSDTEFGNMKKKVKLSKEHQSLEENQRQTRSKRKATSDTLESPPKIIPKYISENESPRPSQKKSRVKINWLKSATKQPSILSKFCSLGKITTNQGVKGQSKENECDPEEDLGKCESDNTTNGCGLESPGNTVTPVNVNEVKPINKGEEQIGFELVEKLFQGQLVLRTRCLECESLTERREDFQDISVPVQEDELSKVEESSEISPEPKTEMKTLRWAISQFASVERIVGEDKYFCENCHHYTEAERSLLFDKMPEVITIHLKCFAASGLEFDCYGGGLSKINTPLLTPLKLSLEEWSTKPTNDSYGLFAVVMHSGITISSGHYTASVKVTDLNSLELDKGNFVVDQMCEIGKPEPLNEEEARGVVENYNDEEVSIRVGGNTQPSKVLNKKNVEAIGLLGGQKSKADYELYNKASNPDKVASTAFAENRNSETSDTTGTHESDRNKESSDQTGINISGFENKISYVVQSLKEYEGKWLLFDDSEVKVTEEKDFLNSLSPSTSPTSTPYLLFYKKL

Nc1nc(/C(=C/CC(=O)O)C(=O)NC2C(=O)N3C(C(=O)O)=CCSC23)cs1 (stereo not drawn)
inactive: Potency [1]

CC(C)C(NC(=O)C(CC(=O)O)NC(=O)C(CCCCN)NC(=O)C(N)CCCN=C(N)N)C(=O)NC(Cc1ccc(O)cc1)C(=O)O (stereo not drawn) (H-RKDVY-OH; configuration not given here)
inactive: outcome [2]

C=C1Nc2ccccc2C(=O)N1c1ccccc1C
inactive: outcome [2] | Potency [1] | Potency [3] | activity, negative = inhibition ([4]; parasite line A) -20.1% | activity, negative = inhibition ([4]; parasite line B) -23.4% | Potency [5] | Potency [6] | Potency [7] | Potency [8] | Potency [9] | Potency [10] | Potency [11] | Potency [12] | Potency [13] | Potency [14] | Potency [15] | Potency [16] | Potency [17] | Potency [18] | Potency [19] | Potency [20]

CC(C)CC(NC(=O)C(COC(C)(C)C)NC(=O)C(Cc1ccc(O)cc1)NC(=O)C(CO)NC(=O)C(Cc1c[nH]c2ccccc12)NC(=O)C(Cc1cnc[nH]1)NC(=O)C1CCC(=O)N1)C(=O)NC(CCCN=C(N)N)C(=O)N1CCCC1C(=O)NNC(N)=O (stereo not drawn)
inactive: outcome [2]

Cc1cc(C)cc(C(=O)OC2CC3CCC(C2)N3C)c1 (stereo not drawn)
inactive: outcome [2] | Potency [1] | Potency [3] | activity, negative = inhibition ([4]; parasite line A) -5.04% | activity, negative = inhibition ([4]; parasite line B) 8.93% | Potency [5] | Potency [6] | Potency [7] | Potency [8] | Potency [9] | Potency [10] | Potency [11] | Potency [12] | Potency [13] | Potency [14] | Potency [15] | Potency [16] | Potency [17] | Potency [18] | Potency [19] | Potency [20]

CC1(C)[C@@H](C=C(Cl)Cl)[C@@H]1C(=O)OCc1c(F)c(F)cc(F)c1F
inactive: outcome [2] | Potency [1] | Potency [3] | activity, negative = inhibition ([4]; parasite line A) 3.24% | activity, negative = inhibition ([4]; parasite line B) 1.84% | Potency [5] | Potency [6] | Potency [7] | Potency [8] | Potency [9] | Potency [10] | Potency [11] | Potency [12] | Potency [13] | Potency [14] | Potency [15] | Potency [16] | Potency [17] | Potency [18] | Potency [19] | Potency [20]

CC[C@H](C)[C@H](N)C1=N[C@H](C(=O)N[C@@H](CC(C)C)C(=O)N[C@@H](CCC(=O)O)C(=O)N[C@@H](C(=O)N[C@H]2CCCCNC(=O)[C@@H](CC(N)=O)NC(=O)[C@@H](CC(=O)O)NC(=O)[C@@H](Cc3cnc[nH]3)NC(=O)[C@@H](Cc3ccccc3)NC(=O)[C@@H]([C@@H](C)CC)NC(=O)[C@@H](CCCN)NC2=O)[C@@H](C)CC)CS1 ({Ileψ(thiazoline)Cys}-LE[d(aIle)]K[dOrn][d(aIle)][dF][dH][dD][dN]; lactam 4-C)
inactive: outcome [2]

CC(C)CC1NC(=O)C(CCCN)NC(=O)C(C(C)C)NC(=O)C2CCCN2C(=O)C(Cc2ccccc2)NC(=O)C(CC(C)C)NC(=O)C(CCCN)NC(=O)C(C(C)C)NC(=O)C2CCCN2C(=O)C(Cc2ccccc2)NC1=O (stereo not drawn) (cyclo(FPV[Orn]LFPV[Orn]L); configuration not given here)
inactive: outcome [2]

OCC(O)[C@H]1O[C@@H]2O[C@H](C(Cl)(Cl)Cl)O[C@@H]2[C@H]1O (stereo partly drawn)
inactive: outcome [2] | Potency [1] | Potency [3] | activity, negative = inhibition ([4]; parasite line A) 8.92% | activity, negative = inhibition ([4]; parasite line B) 3.35% | Potency [5] | Potency [6] | Potency [7] | Potency [8] | Potency [9] | Potency [10] | Potency [11] | Potency [12] | Potency [13] | Potency [14] | Potency [15] | Potency [16] | Potency [17] | Potency [18] | Potency [19] | Potency [20]

CN1C2CCC1C(C(=O)O)C(OC(=O)c1ccccc1)C2 (stereo not drawn)
inactive: outcome [2] | Potency [1] | Potency [3] | activity, negative = inhibition ([4]; parasite line A) 9.89% | activity, negative = inhibition ([4]; parasite line B) 6.56% | Potency [5] | Potency [6] | Potency [7] | Potency [8] | Potency [9] | Potency [10] | Potency [11] | Potency [12] | Potency [13] | Potency [14] | Potency [15] | Potency [16] | Potency [17] | Potency [18] | Potency [19] | Potency [20]

C=CC[N+]1(C)CCC23c4c5ccc(O)c4O[C@H]2C(=O)CC[C@@]3(O)C1C5 (stereo partly drawn)
inactive: outcome [2] | Potency [1] | Potency [3] | activity, negative = inhibition ([4]; parasite line A) 14% | activity, negative = inhibition ([4]; parasite line B) 14.5% | Potency [5] | Potency [6] | Potency [7] | Potency [8] | Potency [9] | Potency [10] | Potency [11] | Potency [12] | Potency [13] | Potency [14] | Potency [15] | Potency [16] | Potency [17] | Potency [18] | Potency [19] | Potency [20]

CCC(C)C1NC(=O)C(CCNCS(=O)(=O)O)NC(=O)C(NC(=O)C(CCNCS(=O)(=O)O)NC(=O)C(NC(=O)C(CCNCS(=O)(=O)O)NC(=O)CCCCC(C)C)C(C)O)CCNC(=O)C(C(C)O)NC(=O)C(CCNCS(=O)(=O)O)NC(=O)C(CCNCS(=O)(=O)O)NC(=O)C(C(C)CC)NC1=O (stereo not drawn) ({Heptanoyl(6-Me)}-[ξDab(CH2SO3H)]T[ξDab(CH2SO3H)][Dab][ξDab(CH2SO3H)]II[ξDab(CH2SO3H)][ξDab(CH2SO3H)]T; lactam 4-C; configuration not given here)
inactive: outcome [2]

[S]=[Sb][S][Sb]=[S]
inactive: outcome [2] | Potency [1] | Potency [3] | activity, negative = inhibition ([4]; parasite line A) 8.49% | activity, negative = inhibition ([4]; parasite line B) 1.29% | Potency [5] | Potency [6] | Potency [7] | Potency [8] | Potency [9] | Potency [10] | Potency [11] | Potency [12] | Potency [13] | Potency [14] | Potency [15] | Potency [16] | Potency [17] | Potency [18] | Potency [19] | Potency [20]
